Common to all, as to conditions: concentration: 10 µM; 24 h
In test [1] the test system is HCC1569. The experiment in a line: cell number relative to DMSO (% of DMSO); higher = more cells (less growth inhibition / toxicity). A digest of the protocol:
(§1)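 In 384-well plates holding 800 HCC1569 or TDF cells per well in RPMI with 10% FBS, compounds were tested at 10 µM for 24 h at 37 °C in triplicate. Fixation used 3.7% formaldehyde. Staining used a rabbit anti-H1.0 antibody with an AlexaFluor 647 secondary, plus DAPI. Each value, H1.0 nuclear intensity or cell number, is a median of replicates shown as percent of the plate control, and HCC1569 values were smoothed for positional effects.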

Test [2] concerns TDF. Described as above. A digest of the protocol: as §1
In test [3] the test system is TDF. Kind of test: H1.0 immunofluorescence intensity relative to DMSO (% of DMSO); higher = stronger H1.0 induction, active = 120 or more. A digest of the protocol:
as §1

In test [4] the test system is HCC1569. Kind of test: H1.0 immunofluorescence intensity relative to DMSO (% of DMSO); higher = stronger H1.0 induction, active = 140 or more. In outline: as §1

± gives the standard deviation of the averaged measurements.
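For H1.0 immunofluorescence intensity relative to DMSO in this document: TDF is a line of transformed human dermal fibroblasts of mesenchymal origin.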
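For cell number relative to DMSO in this document: TDF denotes transformed human dermal fibroblasts of mesenchymal origin.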

On to `COc1ccc(CC(N)C(=O)NC2C(CO)OC(n3cnc4c(N(C)C)ncnc43)C2O)cc1` (stereo not given) [Puromycin], for which the results for the cell number in the test on HCC1569 [1] and in the test with TDF [2] were 24.1 ± 7.4 and 99.2 ± 15, respectively. For the same compound, the H1.0 immunofluorescence intensity was 94 (inactive) in the test on TDF [3] and 90.9 (inactive) with HCC1569 [4].

For `N=C1Sc2ccccc2C2=NCCCN12`, the cell number in the test on HCC1569 [1] turned out to be 100; in the test with TDF [2] it was 99.9. Further, the H1.0 immunofluorescence intensity in the test with TDF [3] was 91.9 (inactive); in the test with HCC1569 [4], 112 (inactive).

For the compound `CS(=O)c1ccc(-c2nc(-c3ccc(F)cc3)c(-c3ccncc3)[nH]2)cc1` (stereo not given), the figures for the cell number with HCC1569 [1] and in the test with TDF [2] were 92.7 and 107, respectively. Besides, the H1.0 immunofluorescence intensity was 98 (inactive) in the test with TDF [3] and 104 (inactive) in the test with HCC1569 [4].

Regarding `O=C(O)c1cc(-c2ccc(F)cc2F)ccc1O` [Diflunisal], the results for the cell number in the test with HCC1569 [1] and in the test on TDF [2] were 102 and 100, respectively. Also, the H1.0 immunofluorescence intensity in the test on TDF [3] was 96.1 (inactive); in the test on HCC1569 [4], 115 (inactive).

`COc1ccc2cc3[n+](cc2c1OC)CCc1cc2c(cc1-3)OCO2.Cl`: the cell number in the test with HCC1569 [1] is 99.4; with TDF [2], 77.9. The H1.0 immunofluorescence intensity was 97.4 (inactive) with TDF [3] and 101 (inactive) in the test on HCC1569 [4].

Consider `CCCCCCCCCCCCCCC[C@@H](O)[C@@H](N)CO` [(2S,3R)-2-amino-1,3-octadecanediol], for which the values for the cell number with HCC1569 [1] and in the test on TDF [2] were 97.2 and 39.4, respectively. Also, the H1.0 immunofluorescence intensity is 120 (active) in the test on TDF [3] and 96.2 (inactive) in the test on HCC1569 [4].

Turning to `CN(C(=O)CCCOc1ccc2[nH]c(=O)ccc2c1)C1CCCCC1` [Cilostamide], the cell number in the test on HCC1569 [1] was 100.9 ± 0.88; in the test with TDF [2] it was 109 ± 5. The H1.0 immunofluorescence intensity in the test on TDF [3] is 96.9 (inactive); in the test on HCC1569 [4] it was 98.1 (inactive).

As to `COc1ccc(-c2cc(=O)c3c(OC)c(OC)c(OC)cc3o2)cc1OC` [Sinensetine], the cell number is 101 with HCC1569 [1] and 99.8 with TDF [2]. Moreover, the H1.0 immunofluorescence intensity in the test with TDF [3] is 93.9 (inactive); in the test on HCC1569 [4], 93.6 (inactive).

Consider `Cc1cc(C(C)(C)C)cc(C)c1CC1=NCCN1.Cl` [Xylometazoline hydrochloride], for which the cell number with HCC1569 [1] came to 97.5; in the test on TDF [2], 93.3. In addition, the values for the H1.0 immunofluorescence intensity in the test with TDF [3] and in the test with HCC1569 [4] were 98.3 (inactive) and 110 (inactive), respectively.

As to `Nc1c2c(nc3ccccc13)CCCC2O.O=C(O)C=CC(=O)O` (stereo not given) [Hydroxytacrine maleate], the figures for the cell number in the test on HCC1569 [1] and in the test with TDF [2] were 104 and 103, respectively. For the same compound, the H1.0 immunofluorescence intensity in the test with TDF [3] was 96.8 (inactive); with HCC1569 [4], 83.4 (inactive).

With `CC1OC(OC2C(Oc3cc(O)c4c(=O)cc(-c5ccc(O)cc5)oc4c3)OC(CO)C(O)C2O)C(O)C(O)C1O` (stereo not given) [Rhoifolin], the cell number worked out at 102 in the test with HCC1569 [1] and 112 with TDF [2]. Besides, the figures for the H1.0 immunofluorescence intensity in the test with TDF [3] and in the test with HCC1569 [4] were 88.4 (inactive) and 89.9 (inactive), respectively.

As to `CC(=O)OCC(=O)C1(O)CCC2C3CCC4=CC(=O)CCC4(C)C3C(=O)CC21C` (stereo not given) [Cortisone 21-acetate], the cell number in the test with HCC1569 [1] was 101; with TDF [2] it was 120. In addition, the figures for the H1.0 immunofluorescence intensity with TDF [3] and in the test on HCC1569 [4] were 97.5 (inactive) and 89.1 (inactive), respectively.

For the compound `CC1=C(C(=O)O)N2C(=O)C(NC(=O)C(N)C3=CCC=CC3)C2SC1` (stereo not given) [Cephradine], the cell number in the test with HCC1569 [1] was determined as 100; with TDF [2], 115. Also, the H1.0 immunofluorescence intensity in the test with TDF [3] was 93.5 (inactive); with HCC1569 [4], 88.5 (inactive).

With `NCCCCCCCCCCN` [1,10-Diaminodecane], the cell number worked out at 101 in the test on HCC1569 [1] and 98.7 with TDF [2]. For the same compound, the H1.0 immunofluorescence intensity in the test on TDF [3] is 89.4 (inactive); in the test with HCC1569 [4] it was 88.5 (inactive).

With `CN1CCc2cc3c(cc2C(=O)Cc2ccc4c(c2C1)OCO4)OCO3` [Protopine], the values for the cell number with HCC1569 [1] and with TDF [2] were 99.4 and 108, respectively. Moreover, the H1.0 immunofluorescence intensity was 97.6 (inactive) in the test with TDF [3] and 92.4 (inactive) in the test on HCC1569 [4].

Turning to `CC(C)N(CCC(=O)c1ccc2ccccc2c1)Cc1ccccc1.Cl` [JAK3 Inhibitor IV], the cell number in the test on HCC1569 [1] came out at 101; in the test with TDF [2], 97. In addition, the figures for the H1.0 immunofluorescence intensity with TDF [3] and in the test with HCC1569 [4] were 96.1 (inactive) and 110 (inactive), respectively.

Turning to `CC(C)(C)n1nc(Cc2cccc3ccccc23)c2c(N)ncnc21` [PP1 Analog II, 1NM-PP1], the cell number was found to be 82.1 with HCC1569 [1] and 103 in the test with TDF [2]. Further, the figures for the H1.0 immunofluorescence intensity in the test on TDF [3] and in the test on HCC1569 [4] were 93.1 (inactive) and 152 (active), respectively.

Turning to `CC1C=CC=CC=CC=CC=CC=CC=CC(OC2OC(C)C(O)C(N)C2O)CC2OC(O)(CC(O)CC(O)C(O)CCC(O)CC(O)CC(=O)OC(C)C(C)C1O)CC(O)C2C(=O)O` (stereo not given) [Amphotericin B], the cell number in the test on HCC1569 [1] stood at 97.4; in the test on TDF [2], 89.9. In addition, the H1.0 immunofluorescence intensity in the test with TDF [3] was 105 (inactive); in the test on HCC1569 [4], 83.9 (inactive).

As for `CC(C)n1c(C=CC(O)CC(O)CC(=O)O)c(-c2ccc(F)cc2)c2ccccc21` (stereo not given) [Fluvastatin], the figures for the cell number in the test on HCC1569 [1] and in the test with TDF [2] were 96.3 and 64.5, respectively. Besides, the H1.0 immunofluorescence intensity in the test on TDF [3] is 148 (active); in the test with HCC1569 [4], 103 (inactive).

With `O=c1cc(N2CCOCC2)oc2c1ccc1ccccc12` [NU 7026 - 2-(4-Morpholinyl)-4H-naphthol[1,2-b]pyran-4-one], the results for the cell number in the test on HCC1569 [1] and with TDF [2] were 96 and 106, respectively. The H1.0 immunofluorescence intensity was 94 (inactive) in the test on TDF [3] and 105 (inactive) in the test with HCC1569 [4].

(Values after the supplement of paper PMC7156485.)
